Source: PubChem BioAssay AID624418 (National Center for Advancing Translational Sciences (NCATS), 2012)
In all, about 410,000 compounds went through this assay and about 530 (0.13%) were called active. Where a call stands in place of a potency, no number is given. Roughly 5% stayed inconclusive and do not appear here. The call rests on the fitted dose curve; in most records, active means well fitted inhibition curve with a large enough effect; inconclusive means small, poorly fitted or top-dose-only effect, or another doubt; inactive means no such curve, though single readings can be large or run the other way. For the sample, actives were picked, then their nearest neighbours and some compounds at random.

Assay: qHTS of GLP-1 Receptor Inverse Agonists: Cytotox Screen;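 further: loss of luciferase light is scored as toxicity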
Details: HEK293 cAMP-luciferase reporter cells, luminescence, 24 h; series mostly up to 38.3 µM
From the text: The overall goal of this project was to develop a novel assay for discovering small molecule ligands for class B1 G protein-coupled receptors (GPCRs). Very few agonists (or inverse agonists) with generally weak activity for this entire group of physiologically important receptors are known to date. To establish proof-of-principle that this critical bottleneck can be overcome with a suitable screening approach, our studies focused on the class B1 receptor for glucagon-like peptide-1 (GLP-1R), a potential therapeutic target for diabetes and neurodegenerative disease.
The assay was developed using a cell-based functional readout. Toward this goal, stably transfected HEK293 cell clones were established that co-express (i) a cAMP-responsive luciferase reporter gene, and (ii) constitutively active GLP-1R that upon ligand interaction inhibit (inverse agonists) the luciferase activity. In addition, two control cell lines were developed: (i) one that express only the cAMP-responsive reporter gene to enable initial exclusion of GLP-1R independent effects of candidate probes; and (ii) one with the reported gene cloned with another constitutively active orphan receptor GPR119 to enable exclusion of GLP-1R independent inhibitor effects of candidate inverse agonists.
To that end, this assay was optimized for 1536-well format and screened against the MLSMR. Then the same collection was run in this cytotoxicity assay where inhibition was the undesired outcome.
NIH Molecular Libraries Probe Production Network [MLPCN]
NIH Chemical Genomics Center [NCGC]
PI Name: Martin Beinborn, Tufts Medical Center
Six ul of cell suspension (200 cells/uL in DMEM + 10% Nu serum + 1% pen-strep) is dispensed in a white solid 1536-well plate. The plates are incubated for 12 hours at 37 deg C at 5% CO2 followed by addition of 23 nL compounds. After 24 hr incubation at 37 deg C and 5% CO2, 3 uL of luciferase assay detection reagent is added. A luminescence read is obtained on the PerkinElmer Viewlux after 12 min incubation at room temperature.
Potency means the concentration at half of the fitted maximal effect.

SMILES | Potency
CCSc1nnc2c(n1)OC(c1ccc(OCC(=O)O)cc1)Nc1ccccc1-2 (configuration not stated) | inactive
CC1=NN(C(=O)CCc2ccccc2O)C(O)(C(F)(F)F)C1 (configuration not stated) | inactive
COc1ccc(NC(=O)c2ccc3oc(=O)c(S(=O)(=O)c4ccc(F)cc4)cc3c2)c(OC)c1 | inactive
CN(CC(=O)NCCN1CCOCC1)S(=O)(=O)c1ccc(F)cc1 | inactive
CCOC(=O)c1c(NC(=O)/C=C/c2ccc(OC)cc2)sc2c1CCC(C)C2 (configuration not stated) | inactive
CC(C)N(Cc1ccccc1)C(=S)Nc1ccc(OC(F)F)cc1 | inactive
CCOc1cc(C2c3c(-c4ccc(Br)cc4)n[nH]c3C(=O)N2c2ccc(Cl)cc2)ccc1O (configuration not stated) | inactive
CCOc1ccc(CCNC(=O)CN(c2ccc(C)cc2)S(=O)(=O)N(C)C)cc1OCC | inactive
COc1ccc(CCNC(=O)CCCCn2c(=O)c3ccccc3n(Cc3ccccc3)c2=O)cc1OC | inactive
Clc1ccc(CSc2nncn3c2cc2occc23)cc1 | inactive
COc1ccc(-c2cc(-c3nc(-c4cc(OC)c(OC)c(OC)c4)no3)[nH]n2)c(OC)c1 | inactive
Cc1ccc(C)c(N2CCN(C(=O)Cc3c(C(=O)O)c(C)cn3C)CC2)c1 | inactive
Cc1ccc(CCNC(=O)c2ccc(CS(=O)(=O)Cc3cccc(C)c3)o2)cc1 | inactive
COc1cccc(-c2nc(S(=O)(=O)c3ccc(C)cc3)c(NCc3ccccc3)o2)c1 | inactive
Cc1c(CNC2CCCCC2)c(C(=O)O)c(C)n1Cc1cccc(Cl)c1 | inactive
CC(=O)OC1=C(C(C)=O)N(Cc2ccccc2)S(=O)(=O)c2ccccc21 | inactive
CCC(Sc1nc2n[nH]c(C)c2c(=N)n1-c1ccccc1Cl)C(=O)N(CC)CC (configuration not stated) | inactive
COc1ccc(NC(=O)CN2CCCN(Cc3ccccc3)S2(=O)=O)cc1 | inactive
C/C(=N\NC(=O)c1ccc(CSc2nc(C)cc(C)n2)cc1)C1CCCCC1 | inactive
O=C(CNCc1ccc(Cl)cc1)Nc1cccc(C(=O)O)c1 | inactive
Cc1cccc(C(=O)Nc2ccc(S(=O)(=O)N3CCCCC3c3cccnc3)cc2)c1 (configuration not stated) | inactive

SMILES | Potency
O=C(c1ccc(Cl)cc1)n1nc(-c2cccnc2)nc1NCc1ccc(F)cc1 | inactive
CC(C)(C)C1CCc2c(sc(NC(=O)c3ccccc3F)c2C(=O)N2CCCCC2)C1 (configuration not stated) | inactive
O=C(Nc1cc(C(F)(F)F)ccc1Cl)c1nc2ccccc2nc1N1CCCCC1 | inactive
O=C(CCl)Nc1cccc(CP(=O)(c2ccccc2)c2ccccc2)c1 | 3.16 µM (active)
CC1=NN(C(=O)Cc2ccc(C)cc2)C(O)(c2cccnc2)C1 (configuration not stated) | inactive
O=C(Cn1cnc2c(oc3ccccc32)c1=O)Nc1ccc(OC(F)(F)F)cc1 | inactive
Fc1ccc(CN2CCc3nc(Nc4ccccc4)ncc3C2)cc1F | inactive
Oc1ccc(N=Nc2nccs2)c(O)c1 | 8.91 µM (active)
Oc1ccc2ccccc2c1N=Nc1nccs1 | 4.47 µM (active)
COC(=O)c1cnn(-c2ccc(C(=O)Nc3ccc(OC(F)(F)F)cc3)cc2)c1N | inactive
O=C(Nc1ccc(Br)cc1)c1ccc(Br)c(S(=O)(=O)NCc2ccccc2)c1 | inactive
Cc1nc(SCCOc2ccc(Cl)cc2)[nH]c(=O)c1Cc1ccccc1 | inactive
CCc1ccc(NC(=O)c2cc(S(=O)(=O)NC3CCCCCC3)ccc2F)cc1 | inactive
COc1ccc(OC)c(NC(=O)C2CCCN(S(=O)(=O)c3ccc4c(c3)CCCC(=O)N4)C2)c1 (configuration not stated) | inactive
CCOc1ccc(N(Cc2ccccc2)C(=O)c2nc(S(C)(=O)=O)ncc2Cl)cc1 | 7.94 µM (active)
COc1ccc(Cn2c(C(=O)O)c(CNCCc3cccs3)c3ccc(OC)cc32)cc1 | inactive
O=c1[nH]c2cc(Br)ccc2n2cccc12 | inactive
Cc1ccc(OC(=O)CSc2nnc(-c3cccs3)o2)cc1 | inactive
CCN(CCCNC(=O)c1cc(Nc2ccc(OC)cc2)nc2ccccc12)c1cccc(C)c1 | inactive
CCc1cccc(NC(=O)c2cc(-c3ccccc3)n[nH]2)c1 | inactive
CCOc1ccc(NC(=O)CCc2c(C)nn(-c3ccc(N4CCCC4)nn3)c2C)cc1 | inactive

SMILES | Potency
Cc1ccc2c(c1)-c1c(cnn1CC(=O)Nc1ccccc1C#N)CO2 | inactive
COc1ccc(-c2cc(C(F)(F)F)n3nc(-c4ccccc4)cc3n2)cc1OC | inactive
Cc1cc(NC(=O)CC(C)C)cc(-c2nc3ncccc3o2)c1O | inactive
COc1ccc(NC(=O)N2CCCn3nc(C)cc32)cc1OC | inactive
CCCCN(CC(=O)Nc1cccc(S(=O)(=O)N2CCCC2)c1)Cc1nc2ccccc2c(=O)[nH]1 | inactive
Cc1cc2c(cc3c(SCc4cccc(Cl)c4)nnc(C)n32)o1 | inactive
Cc1cccc(NC(=O)c2ccc(F)c(S(=O)(=O)N(C)C3CCCCC3)c2)c1 | inactive
COc1ccccc1-c1cc(C(F)(F)F)nc(S(=O)(=O)CCCC(=O)Nc2ccc(F)cc2F)n1 | inactive
COc1cc(OC)cc(C(=O)NCCc2csc3nc(-c4ccccc4F)nn23)c1 | inactive
O=C(CSc1cn(CC(=O)N2CCOCC2)c2ccccc12)Nc1ccccc1 | inactive
CCCCCc1c(-c2ccc(OC)c(OC)c2)ncn1CCc1ccccc1OC | inactive
O=C(NCC(c1ccc2c(c1)OCO2)N1CCN(c2ccccc2)CC1)C(=O)Nc1ccccc1F (configuration not stated) | inactive
Cc1cc(-c2ccc(C)c(S(=O)(=O)N3c4ccccc4CC3C)c2)on1 (configuration not stated) | inactive
Cc1ccccc1CN1CCC(CNC(=O)c2cc3ccc4cccnc4c3[nH]2)CC1 | inactive
Fc1ccc(-c2nc(Nc3cccc(Cl)c3)nc3c2COc2ccccc2-3)cc1 | inactive
COc1ccc(C)cc1N(CC(=O)N1CCC(C)CC1)S(=O)(=O)c1ccc(C)cc1 | inactive
CCOC(=O)c1ccc(NC(=O)c2ncn(-c3ccccc3)n2)cc1 | inactive
Cc1nn(-c2ccc(N3CCCCC3)nn2)c(C)c1CCC(=O)NCc1ccc(F)cc1 | inactive
COc1ccc(CNc2nc(-c3ccccc3)nn2C(=O)c2ccccc2OC)cc1 | inactive
CN(C)C(=S)N=c1ssc(=S)n1Cc1ccco1 | 0.316 µM (active)
